Data on 14 molecules can be found in PubChem BioAssay (NCI).

SMILES strings stand for the structures. About 83,000 compounds went through this panel and 20% of them were active in at least one assay; those are over-represented in the sample as a whole.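 96-well plates, one dose, 48 hours. Percent growth reported; active if below 10.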 Unmarked numbers belong to inactive results. Calls of active or inactive are those of the source.

Some test systems named below: HCT-15 colon; HT29 colon; SNB-75 CNS; SNB-19 CNS; U251 CNS; PC-3 prostate; SK-MEL-5 melanoma; UACC-62 melanoma; LOX IMVI melanoma; SK-MEL-28 melanoma.
Holding throughout (assay): NCI-60 one-dose screen, 48 h (100 = growth as untreated, 0 = no growth, -100 = all killed)
Details in all cases: 10 µM unless noted

`C#Cc1cccc(Oc2ccc(NC(=O)CCl)cc2)c1`: the growth with HCT-15 colon was -29.8% [8.25 µM] (active); in the test with HT29 colon, 34.5% [8.25 µM]; in the test with SNB-75 CNS, 58.2% [8.25 µM]; in the test with SNB-19 CNS, 54.2% [8.25 µM]; with U251 CNS it was 32.9% [8.25 µM]; with PC-3 prostate it was 61.7% [8.25 µM]. For the same molecule, the growth in the test with SK-MEL-5 melanoma was 6.75% [8.25 µM] (active); in the test with UACC-62 melanoma, 26% [8.25 µM]; in the test with LOX IMVI melanoma it was -27.1% [8.25 µM] (active); with SK-MEL-28 melanoma, 91.8% [8.25 µM].
Take `Cn1ncc2ccc(-c3nc(-c4ccccc4)[nH]c3-c3n[nH]c(=O)n3C3CC3)cc21`: the growth in the test on HCT-15 colon was 100%; in the test on HT29 colon, 87.1%; with SNB-75 CNS, 81.2%; in the test with SNB-19 CNS, 95.9%; with U251 CNS, 100%; with PC-3 prostate, 77.9%. The growth in the test with SK-MEL-5 melanoma was 98.8%; in the test with UACC-62 melanoma it was 100%; in the test on LOX IMVI melanoma, 97.2%; in the test with SK-MEL-28 melanoma it was 102%.
On to `O=C1C(Cl)=C(NCCN2CCOCC2)C(=O)c2ncccc21`, for which the growth was -38% (active) in the test with HCT-15 colon; -27.6% (active) in the test on HT29 colon; 88.3% with SNB-75 CNS; 17.3% in the test on SNB-19 CNS; 29.6% in the test with U251 CNS; 38.1% in the test with PC-3 prostate. Further, the growth with SK-MEL-5 melanoma is -94.1% (active); in the test with UACC-62 melanoma, -51.2% (active); in the test with LOX IMVI melanoma it was -57.3% (active); in the test on SK-MEL-28 melanoma, -84.3% (active).
Take `CCN(CC)c1ccc(/C=N/NC(=O)c2ccc(Nc3ccnc(C(F)(F)F)c3)cc2)c(O)c1`: the growth is 19.6% in the test with HCT-15 colon; 0.587% (active) with HT29 colon; 37.1% with SNB-75 CNS; 15.5% with SNB-19 CNS; 14% in the test with U251 CNS; 19.6% in the test with PC-3 prostate. Further, the growth is -50.6% (active) with SK-MEL-5 melanoma, 5.86% (active) in the test on UACC-62 melanoma, -25.4% (active) in the test with LOX IMVI melanoma and 47.4% in the test on SK-MEL-28 melanoma.
For the molecule `CCSC1=CC(=O)c2ccccc2C1=O`, the growth with HCT-15 colon was 73%; with HT29 colon, 105%; in the test with SNB-75 CNS, 52.8%; with SNB-19 CNS, 87.6%; with U251 CNS, 79.1%; in the test with PC-3 prostate, 73%. The growth was 50.8% in the test on SK-MEL-5 melanoma, 59.1% in the test on UACC-62 melanoma, 47.7% with LOX IMVI melanoma and 36.7% in the test on SK-MEL-28 melanoma.
For `CCCCCCOC(=O)CC1=C(C)/C(=C/c2[nH]c(-c3ccc[nH]3)cc2OC)N=C1C`, the growth with HCT-15 colon is -34.9% (active); with HT29 colon, 1.26% (active); with SNB-75 CNS it was -5.75% (active); with SNB-19 CNS, 12.8%; with U251 CNS, -68.8% (active); in the test on PC-3 prostate, -23% (active). For the same molecule, the growth in the test with SK-MEL-5 melanoma is -92.1% (active); with UACC-62 melanoma, -64.5% (active); in the test on LOX IMVI melanoma, -82% (active); in the test on SK-MEL-28 melanoma, -64.9% (active).
`Cn1ccnc1C(=O)/C=C/c1ccc(C(=O)Nc2ccc(F)cc2)cc1`: the growth with HCT-15 colon is 0.589% (active); in the test on HT29 colon it was 9.78% (active); in the test with SNB-75 CNS it was 33%; with SNB-19 CNS, 24.4%; with U251 CNS, 1.92% (active); with PC-3 prostate it was 22.2%. The growth in the test on SK-MEL-5 melanoma was 8.1% (active); with UACC-62 melanoma, 35.6%; with LOX IMVI melanoma, -59.7% (active); with SK-MEL-28 melanoma it was 60.9%.
Take `S=c1[nH]c2cc(Cl)ccc2o1`: the growth in the test on HCT-15 colon was 98.6%; in the test with HT29 colon it was 105%; in the test with SNB-75 CNS, 111%; in the test with SNB-19 CNS it was 102%; in the test with U251 CNS, 104%; in the test with PC-3 prostate, 88%. In addition, the growth was 99% in the test with SK-MEL-5 melanoma, 96.6% in the test with UACC-62 melanoma, 103% in the test on LOX IMVI melanoma and 114% with SK-MEL-28 melanoma.
Turning to `O=C(CCCCCCN1CC(=O)N2[C@@H](c3ccc(Cl)cc3)c3[nH]c4ccccc4c3C[C@H]2C1=O)NO`, the growth in the test on HCT-15 colon is 101%; with HT29 colon it was 76.6%; with SNB-75 CNS, 27.1%; in the test with SNB-19 CNS, 67.1%; in the test on U251 CNS, 71.1%; with PC-3 prostate it was 43.5%. Further, the growth in the test with SK-MEL-5 melanoma is 61.8%; in the test on UACC-62 melanoma it was 34.5%; in the test with LOX IMVI melanoma, -63.6% (active); with SK-MEL-28 melanoma, 46.3%.
Turning to `O=C(c1ccc(Cl)cc1Cl)N1c2ccccc2Sc2ccccc21`, the growth with HCT-15 colon was 29.6%; in the test on HT29 colon, 47.5%; in the test with SNB-75 CNS, 59.6%; with SNB-19 CNS, 57.3%; in the test on U251 CNS, 33.1%; with PC-3 prostate it was 44%. The growth with SK-MEL-5 melanoma was 34.6%; in the test on UACC-62 melanoma, 43.1%; with LOX IMVI melanoma it was 23.9%; with SK-MEL-28 melanoma it was 65.4%.
On to `COc1cc(/C=C2\CN(S(=O)(=O)c3ccc(C)cc3)C/C(=C\c3cc(CN4CCCCC4)c(O)c(OC)c3)C2=O)cc(CN2CCCCC2)c1O`, for which the growth was -86.1% (active) in the test on HCT-15 colon; -66.5% (active) with HT29 colon; -83.9% (active) in the test on SNB-75 CNS; -57.7% (active) in the test on SNB-19 CNS; -89.6% (active) in the test with U251 CNS; -39.9% (active) in the test with PC-3 prostate. In addition, the growth is -88.9% (active) in the test on SK-MEL-5 melanoma, -63.5% (active) with UACC-62 melanoma, -74.5% (active) in the test on LOX IMVI melanoma and -85.8% (active) with SK-MEL-28 melanoma.
Regarding `Cn1cc(-c2ccc3cc(-c4ccc(CC(=O)Nc5cc(C(C)(C)C)on5)cc4)cnc3c2)cn1`, the growth was 10.9% with HCT-15 colon; 38.8% in the test with HT29 colon; 28.4% in the test with SNB-75 CNS; 34.7% with SNB-19 CNS; 2.41% (active) in the test on U251 CNS; 21.1% in the test with PC-3 prostate. Also, the growth in the test with SK-MEL-5 melanoma is 26.7%; with UACC-62 melanoma it was 10.8%; with LOX IMVI melanoma, 30.4%; with SK-MEL-28 melanoma, 29.1%.
Consider `CCCCCCC(CCCC)COC(=O)c1ccc(Cl)cc1` (stereo not given), for which the growth was 107% with HCT-15 colon; 121% in the test on HT29 colon; 95% in the test with SNB-75 CNS; 109% in the test on SNB-19 CNS; 113% in the test with U251 CNS; 96.5% with PC-3 prostate. Further, the growth with SK-MEL-5 melanoma is 96.5%; with UACC-62 melanoma, 98.7%; with LOX IMVI melanoma, 103%; with SK-MEL-28 melanoma, 112%.
For the molecule `COc1ccc(C2CC(c3ccc4c(c3)OCO4)=Nc3c(N)ncnc3N2)cc1` (stereo not given), the growth in the test on HCT-15 colon was 94.3%; with HT29 colon, 106%; with SNB-75 CNS, 86.6%; in the test on SNB-19 CNS, 88.8%; in the test with U251 CNS it was 101%; with PC-3 prostate, 98.6%. For the same molecule, the growth is 87.8% in the test on SK-MEL-5 melanoma, 90.3% with UACC-62 melanoma, 101% in the test on LOX IMVI melanoma and 112% in the test on SK-MEL-28 melanoma.
